# From PubChem BioAssay (NCI)
# The panel holds about 79,000 compounds, 15% with a hit somewhere; the sample as a whole holds those more often. Values without a mark were called inactive. The source made the active and inactive calls. No stated cut-off is given here; in the data, active means growth inhibition above about 70%; inactive means the rest.
# Columns and labels:
# [1] = NCI Yeast Anticancer Drug Screen. Data for the mlh1 rad18 strain (AID 175); conditions: S. cerevisiae mlh1 rad18 strain growth inhibition, active compounds read high
# Summary of the method: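 Growth inhibition of the yeast strain was measured after compound exposure and expressed relative to vehicle-treated controls. The strain carries defined defects in DNA damage repair.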
# [2] = NCI Yeast Anticancer Drug Screen. Data for the rad18 strain (AID 177); conditions: S. cerevisiae rad18 mutant growth inhibition, active compounds read high
# Summary of the method: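 Yeast carrying a defined DNA damage repair alteration were exposed to compounds. Growth inhibition was expressed relative to vehicle-treated controls.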
# [3] = NCI Yeast Anticancer Drug Screen. Data for the wt1 strain (AID 149);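 further: 0% = growth of vehicle-treated wt1 cultures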; conditions: S. cerevisiae wt1 strain (SPY 50644) growth inhibition, active compounds read high
# Summary of the method: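 Vehicle-normalised growth inhibition; strain wt1; compound exposure.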
# [4] = NCI Yeast Anticancer Drug Screen. Data for the rad50EPP+ strain (AID 151);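 further: 0% = growth of vehicle-treated control cultures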; conditions: S. cerevisiae rad50 mutant strain, active compounds read high
# Summary of the method: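 Yeast strain carrying rad50 alteration (rad50EPP+) exposed to compounds; growth inhibition measured relative to vehicle-treated controls.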
# [5] = NCI Yeast Anticancer Drug Screen. Data for the mgt1 strain (AID 153); conditions: S. cerevisiae mgt1 mutant growth inhibition, active compounds read high
# Summary of the method: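 Yeast mgt1 strain (DNA repair/cell-cycle alteration panel) exposed to compounds; growth inhibition measured relative to vehicle-treated controls.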
# [6] = NCI Yeast Anticancer Drug Screen. Data for the rad50 strain (AID 155);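 further: 0% = growth of vehicle-only cultures of the same strain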; conditions: S. cerevisiae rad50 strain growth inhibition, active compounds read high
# Summary of the method: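 A DNA repair-deficient yeast mutant serves as the test organism; compound-induced growth inhibition is calculated against vehicle-treated cells.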
# [7] = NCI Yeast Anticancer Drug Screen. Data for the mec2-1 strain (AID 157); conditions: S. cerevisiae mec2-1 strain, active compounds read high
# Summary of the method: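 mec2-1 yeast strain, carrying an alteration in DNA damage repair or cell cycle control, was exposed to compounds; growth inhibition was measured relative to vehicle-treated controls.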
# [8] = NCI Yeast Anticancer Drug Screen. Data for the rad14 strain (AID 159);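 further: 0% = growth of vehicle-treated control cultures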; conditions: S. cerevisiae rad14 strain growth inhibition, active compounds read high
# Summary of the method: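 Vehicle-treated cultures served as the baseline for growth inhibition of a DNA repair-mutant yeast strain exposed to each compound.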
# [9] = NCI Yeast Anticancer Drug Screen. Data for the sgs1 mgt1 strain (AID 161);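 further: 0% = growth of cultures given vehicle only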; conditions: S. cerevisiae sgs1 mgt1 strain, active compounds read high
# Summary of the method: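 Yeast cells carrying a defined DNA-repair defect were exposed to test compounds. Growth inhibition was measured relative to vehicle-treated controls.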
# [10] = NCI Yeast Anticancer Drug Screen. Data for the CLN2oe strain (AID 163);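 further: 0% = growth of vehicle-only control cultures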; conditions: S. cerevisiae CLN2oe strain, active compounds read high
# Summary of the method: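 Yeast cells carrying a defined cell-cycle control alteration were exposed to test compounds. Growth inhibition was scored against vehicle-treated control cultures.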
# [11] = NCI Yeast Anticancer Drug Screen. Data for the cln2 rad14 strain (AID 165);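 further: 0% = growth equal to vehicle treated cultures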; conditions: S. cerevisiae cln2 rad14 strain, active compounds read high
# Summary of the method: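 Yeast carrying cln2 and rad14 alterations (cell cycle control and DNA damage repair) were exposed to compounds. Growth inhibition was measured against vehicle-treated controls.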
# [12] = NCI Yeast Anticancer Drug Screen. Data for the bub3 strain (AID 167); conditions: S. cerevisiae bub3 mutant strain, active compounds read high
# Summary of the method: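 Inhibition values come from growth of compound-treated mutant yeast normalised to vehicle-treated controls.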
# [13] = NCI Yeast Anticancer Drug Screen. Data for the wt2 strain (AID 169);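 further: 0% = growth of vehicle-treated yeast cultures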; conditions: S. cerevisiae wt2 strain growth inhibition, active compounds read high
# Summary of the method: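 Yeast cells were exposed to test compounds, and growth inhibition was measured relative to vehicle-treated controls.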
# [14] = NCI Yeast Anticancer Drug Screen. Data for the mlh1 strain (AID 171);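 further: 0% = growth of vehicle-treated control cultures of the same strain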; conditions: S. cerevisiae mlh1 strain growth inhibition, active compounds read high
# Summary of the method: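 Yeast carrying a defined genetic alteration in DNA damage repair or cell cycle control were exposed to test compounds. Growth inhibition was measured relative to vehicle-treated controls.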
# [15] = NCI Yeast Anticancer Drug Screen. Data for the sgs1 strain (AID 173);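 further: 0% = growth of vehicle-only control cultures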; conditions: S. cerevisiae sgs1 mutant, active compounds read high
# Summary of the method: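 Yeast mutant strains carrying defined defects in DNA damage repair or cell cycle control were exposed to test compounds. Growth inhibition was scored against vehicle-treated controls.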
# [16] = NCI Yeast Anticancer Drug Screen. Data for the rad52 strain (AID 147);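 further: 0% = growth of vehicle-treated control cultures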; conditions: S. cerevisiae rad52 mutant growth inhibition, active compounds read high
# Summary of the method: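 Yeast strain carrying a DNA damage repair alteration was exposed to test compounds. Growth inhibition was measured relative to vehicle-treated controls.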
# [17] = at 5.0 µM (retest, dose inferred, filed as 0.5)
# [18] = at 50.0 µM (retest, dose inferred, filed as 5.0)
structure (smiles),measurement,setting,value
O=C1C=CC(=C(c2ccccc2)c2ccccc2)c2ccccc21,growth inhibition,[1]; [17],69%
same,growth inhibition,[1]; [18],92% (active)
same,growth inhibition,[1]; at 50.0 µM,13.2%
same,growth inhibition,[2]; at 1.2 µM,6%
same,growth inhibition,[2]; at 3.7 µM,4%
same,growth inhibition,[2]; at 11.0 µM,1%
same,growth inhibition,[2]; at 33.0 µM,4%
same,growth inhibition,[2]; at 100.0 µM,2%
Cn1c(=O)c(-c2ccccc2)c(N=[N+]=[N-])c2ccccc21,growth inhibition,[3]; at 1.2 µM,-38%
same,growth inhibition,[3]; at 3.7 µM,-26%
same,growth inhibition,[3]; at 11.0 µM,-25%
same,growth inhibition,[3]; at 33.0 µM,91% (active)
same,growth inhibition,[3]; at 100.0 µM,90% (active)
same,growth inhibition,[4]; at 1.2 µM,-15%
same,growth inhibition,[4]; at 3.7 µM,6%
same,growth inhibition,[4]; at 11.0 µM,10%
same,growth inhibition,[4]; at 33.0 µM,4%
same,growth inhibition,[4]; at 100.0 µM,-18%
same,growth inhibition,[5]; at 1.2 µM,1%
same,growth inhibition,[5]; at 3.7 µM,0%
same,growth inhibition,[5]; at 11.0 µM,32%
same,growth inhibition,[5]; at 33.0 µM,94% (active)
same,growth inhibition,[5]; at 100.0 µM,89% (active)
same,growth inhibition,[6]; at 1.2 µM,14%
same,growth inhibition,[6]; at 3.7 µM,7%
same,growth inhibition,[6]; [17],-22%
same,growth inhibition,[6]; at 11.0 µM,20%
same,growth inhibition,[6]; at 33.0 µM,92% (active)
same,growth inhibition,[6]; [18],94% (active)
same,growth inhibition,[6]; at 50.0 µM,82.7% (active)
same,growth inhibition,[6]; at 100.0 µM,92% (active)
same,growth inhibition,[7]; at 1.2 µM,-1%
same,growth inhibition,[7]; at 3.7 µM,-9%
same,growth inhibition,[7]; [17],-10%
same,growth inhibition,[7]; at 11.0 µM,4%
same,growth inhibition,[7]; at 33.0 µM,87% (active)
same,growth inhibition,[7]; [18],92% (active)
same,growth inhibition,[7]; at 50.0 µM,83.8% (active)
same,growth inhibition,[7]; at 100.0 µM,93% (active)
same,growth inhibition,[8]; at 1.2 µM,12%
same,growth inhibition,[8]; at 3.7 µM,4%
same,growth inhibition,[8]; at 11.0 µM,5%
same,growth inhibition,[8]; at 33.0 µM,93% (active)
same,growth inhibition,[8]; at 100.0 µM,89% (active)
same,growth inhibition,[9]; [17],61%
same,growth inhibition,[9]; [18],93% (active)
same,growth inhibition,[9]; at 50.0 µM,87.4% (active)
same,growth inhibition,[10]; at 1.2 µM,5%
same,growth inhibition,[10]; at 3.7 µM,-17%
same,growth inhibition,[10]; at 11.0 µM,13%
same,growth inhibition,[10]; at 33.0 µM,94% (active)
same,growth inhibition,[10]; at 100.0 µM,90% (active)
same,growth inhibition,[11]; [17],23%
same,growth inhibition,[11]; [18],89% (active)
same,growth inhibition,[11]; at 50.0 µM,86% (active)
same,growth inhibition,[12]; at 1.2 µM,26%
same,growth inhibition,[12]; at 3.7 µM,26%
same,growth inhibition,[12]; [17],-7%
same,growth inhibition,[12]; at 11.0 µM,35%
same,growth inhibition,[12]; at 33.0 µM,94% (active)
same,growth inhibition,[12]; [18],95% (active)
same,growth inhibition,[12]; at 50.0 µM,86.5% (active)
same,growth inhibition,[12]; at 100.0 µM,94% (active)
same,growth inhibition,[13]; at 1.2 µM,-35%
same,growth inhibition,[13]; at 3.7 µM,-29%
same,growth inhibition,[13]; at 11.0 µM,-9%
same,growth inhibition,[13]; at 33.0 µM,87% (active)
same,growth inhibition,[13]; at 100.0 µM,91% (active)
same,growth inhibition,[14]; at 1.2 µM,1%
same,growth inhibition,[14]; at 3.7 µM,3%
same,growth inhibition,[14]; at 11.0 µM,43%
same,growth inhibition,[14]; at 33.0 µM,92% (active)
same,growth inhibition,[14]; at 100.0 µM,88% (active)
same,growth inhibition,[15]; at 1.2 µM,-11%
same,growth inhibition,[15]; at 3.7 µM,-13%
same,growth inhibition,[15]; at 11.0 µM,13%
same,growth inhibition,[15]; at 33.0 µM,91% (active)
same,growth inhibition,[15]; at 100.0 µM,92% (active)
same,growth inhibition,[1]; [17],-4%
same,growth inhibition,[1]; [18],94% (active)
same,growth inhibition,[1]; at 50.0 µM,83% (active)
same,growth inhibition,[2]; at 1.2 µM,7%
same,growth inhibition,[2]; at 3.7 µM,-5%
same,growth inhibition,[2]; at 11.0 µM,11%
same,growth inhibition,[2]; at 33.0 µM,93% (active)
same,growth inhibition,[2]; at 100.0 µM,85% (active)
C[C@@H]1C[C@H]2[C@@H]3CCC4=CC(=O)C=C[C@]4(C)[C@@]3(Cl)[C@@H](Cl)C[C@]2(C)[C@@]1(O)C(=O)COP(=O)(O)O,growth inhibition,[16]; at 1.2 µM,-1%
same,growth inhibition,[16]; at 3.7 µM,-3%
same,growth inhibition,[16]; at 11.0 µM,6%
same,growth inhibition,[16]; at 33.0 µM,1%
same,growth inhibition,[16]; at 100.0 µM,3%
same,growth inhibition,[4]; at 1.2 µM,-3%
same,growth inhibition,[4]; at 3.7 µM,-8%
same,growth inhibition,[4]; at 11.0 µM,-3%
same,growth inhibition,[4]; at 33.0 µM,3%
same,growth inhibition,[4]; at 100.0 µM,5%
same,growth inhibition,[5]; at 1.2 µM,11%
same,growth inhibition,[5]; at 3.7 µM,5%
same,growth inhibition,[5]; at 11.0 µM,3%
same,growth inhibition,[5]; at 33.0 µM,8%
same,growth inhibition,[5]; at 100.0 µM,2%
same,growth inhibition,[6]; at 1.2 µM,4%
same,growth inhibition,[6]; at 3.7 µM,-10%
same,growth inhibition,[6]; [17],2%
same,growth inhibition,[6]; at 11.0 µM,3%
same,growth inhibition,[6]; at 33.0 µM,7%
same,growth inhibition,[6]; [18],19%
same,growth inhibition,[6]; at 50.0 µM,-34.1%
same,growth inhibition,[6]; at 100.0 µM,8%
same,growth inhibition,[7]; at 1.2 µM,-3%
same,growth inhibition,[7]; at 3.7 µM,-3%
same,growth inhibition,[7]; [17],17%
same,growth inhibition,[7]; at 11.0 µM,0%
same,growth inhibition,[7]; at 33.0 µM,-3%
same,growth inhibition,[7]; [18],5%
same,growth inhibition,[7]; at 50.0 µM,-36.9%
same,growth inhibition,[7]; at 100.0 µM,1%
same,growth inhibition,[8]; at 1.2 µM,-1%
same,growth inhibition,[8]; at 3.7 µM,0%
same,growth inhibition,[8]; at 11.0 µM,-2%
same,growth inhibition,[8]; at 33.0 µM,-2%
same,growth inhibition,[8]; at 100.0 µM,1%
same,growth inhibition,[9]; [17],-14%
same,growth inhibition,[9]; [18],6%
same,growth inhibition,[9]; at 50.0 µM,-30.8%
same,growth inhibition,[10]; at 1.2 µM,-10%
same,growth inhibition,[10]; at 3.7 µM,-3%
same,growth inhibition,[10]; at 11.0 µM,7%
same,growth inhibition,[10]; at 33.0 µM,-1%
same,growth inhibition,[10]; at 100.0 µM,-6%
same,growth inhibition,[11]; [17],41%
same,growth inhibition,[11]; [18],-23%
same,growth inhibition,[11]; at 50.0 µM,26.1%
same,growth inhibition,[12]; at 1.2 µM,2%
same,growth inhibition,[12]; at 3.7 µM,-1%
same,growth inhibition,[12]; [17],-20%
same,growth inhibition,[12]; at 11.0 µM,2%
same,growth inhibition,[12]; at 33.0 µM,0%
same,growth inhibition,[12]; [18],-8%
same,growth inhibition,[12]; at 50.0 µM,-42.2%
same,growth inhibition,[12]; at 100.0 µM,-3%
same,growth inhibition,[13]; at 1.2 µM,-2%
same,growth inhibition,[13]; at 3.7 µM,-2%
same,growth inhibition,[13]; at 11.0 µM,-2%
same,growth inhibition,[13]; at 33.0 µM,-2%
same,growth inhibition,[13]; at 100.0 µM,-3%
same,growth inhibition,[15]; at 1.2 µM,0%
same,growth inhibition,[15]; at 3.7 µM,-3%
same,growth inhibition,[15]; at 11.0 µM,-2%
same,growth inhibition,[15]; at 33.0 µM,-1%
same,growth inhibition,[15]; at 100.0 µM,-1%
same,growth inhibition,[1]; [17],9%
same,growth inhibition,[1]; [18],1%
same,growth inhibition,[1]; at 50.0 µM,-18.3%
same,growth inhibition,[2]; at 1.2 µM,-4%
same,growth inhibition,[2]; at 3.7 µM,-5%
same,growth inhibition,[2]; at 11.0 µM,1%
same,growth inhibition,[2]; at 33.0 µM,7%
same,growth inhibition,[2]; at 100.0 µM,7%
